# From PubChem BioAssay (NCATS)
# Results filed as inconclusive are left out. A call without a number means that no potency is given here. A number with no mark means an inactive call. Active and inactive are the calls of the source. Unless noted, calls follow the shape of the dose curve; as a rule, active = well fitted curve in the direction sought with a large enough effect; inconclusive = small, poorly fitted or top-dose-only effect, or another doubt; inactive = no such curve, though single readings can be large; an effect the other way counts as inactive or inconclusive.
# What was measured:
# [1] = qHTS for Inhibitors of the Functional Ribonucleoprotein Complex (vRNP) of Lassa (LASV) Arenavirus: LASV Primary Screen - GLuc reporter signal (AID 1347082; calls by dose curve; tested in HEK293 reporter line; also: series mostly up to about 57 µM; nearly all actives have a fitted effect of over 60% in size)
# [2] = qHTS for Inhibitors of the Functional Ribonucleoprotein Complex (vRNP) of Lassa (LASV) Arenavirus: Viability assay - alamar blue signal for LASV Primary Screen (AID 1347083; calls by dose curve; tested in HEK293 reporter line; also: nearly all actives have a fitted effect of over 80% in size; also: potency is read from the fitted curve at half-maximal effect)
# [3] = qHTS for Inhibitors of the Functional Ribonucleoprotein Complex (vRNP) of Lymphocytic Choriomeningitis Arenaviruses (LCMV): Viability assay - alamar blue signal for LCMV Primary Screen (AID 1347085; calls by dose curve; tested in HEK293 reporter line; also: series mostly up to about 57 µM; nearly all actives have a fitted effect of over 80% in size)
# [4] = NS1 protein of Zika virus - qHTS assay to identify small molecule inhibitors in human HEK 293 cells (AID 1347053); also: series mostly up to about 46 µM; nearly all actives have a fitted effect of over 55% in size
# Method in brief: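 In this cell-based screen, HEK 293 cultures received compound for one hour before Zika MR766 at MOI = 0.5. NS1 was quantified 24 hours later by TR-FRET, normalized to virus-free wells and infected wells.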
# [5] = target: Nucleoprotein (Lymphocytic choriomeningitis virus (strain Armstrong)) (UniProt P09992); experiment: qHTS for Inhibitors of the Functional Ribonucleoprotein Complex (vRNP) of Lymphocytic Choriomeningitis Arenaviruses (LCMV): LCMV Primary Screen - GLuc reporter signal (AID 1347086; calls by dose curve; also: series mostly up to about 57 µM; nearly all actives have a fitted effect of over 70% in size)
# Nucleoprotein (Lymphocytic choriomeningitis virus (strain Armstrong)), sequence (P09992 whole entry, looked up): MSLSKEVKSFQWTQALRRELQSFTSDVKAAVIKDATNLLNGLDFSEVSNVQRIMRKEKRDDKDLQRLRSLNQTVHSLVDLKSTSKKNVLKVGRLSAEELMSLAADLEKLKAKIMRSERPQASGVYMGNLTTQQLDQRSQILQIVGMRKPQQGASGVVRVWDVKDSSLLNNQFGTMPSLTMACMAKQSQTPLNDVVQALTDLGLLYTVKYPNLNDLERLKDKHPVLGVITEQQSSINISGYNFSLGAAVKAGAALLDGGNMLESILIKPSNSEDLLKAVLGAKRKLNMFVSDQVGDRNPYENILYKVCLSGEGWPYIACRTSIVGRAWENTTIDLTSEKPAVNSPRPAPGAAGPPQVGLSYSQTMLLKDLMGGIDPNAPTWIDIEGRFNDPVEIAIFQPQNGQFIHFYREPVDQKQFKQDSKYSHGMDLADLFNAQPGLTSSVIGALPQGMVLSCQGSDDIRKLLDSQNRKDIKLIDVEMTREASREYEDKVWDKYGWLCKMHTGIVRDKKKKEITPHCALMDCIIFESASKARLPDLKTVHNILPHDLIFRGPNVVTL
# [6] = qHTS of pediatric cancer cell lines to identify multiple opportunities for drug repurposing: Primary screen for TC32 cells (AID 1347089); also: nearly all actives have a fitted effect of over 60% in size
# Method in brief: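 TC32 cells, 500-1,000/well in growth medium, compound-treated 48 h at 37 °C; viability from CellTiter-Glo luminescence. Primary screen: MIPE 11-point (0.78 nM–46 µM final), NPC 8-point (0.59 nM–46 µM final); confirmatory at 11-point dilutions.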
# [7] = qHTS of pediatric cancer cell lines to identify multiple opportunities for drug repurposing: Primary screen for DAOY cells (AID 1347090); also: nearly all actives have a fitted effect of over 55% in size; also: potency is read from the fitted curve at half-maximal effect
# Method in brief: (§1)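 Cell viability, CellTiter-Glo luminescence; 500-1,000 cells/well, 8- or 11-point titration, 48 h compound exposure at 37 degrees C, 5% CO2. Controls: DMSO neutral, bortezomib 2.3 µM final as positive.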
# [8] = qHTS of pediatric cancer cell lines to identify multiple opportunities for drug repurposing: Primary screen for A673 cells (AID 1347092); also: nearly all actives have a fitted effect of over 45% in size
# Method in brief: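 A673 cells (500-1,000 cells/well) were treated 48 hours at 37 degrees C with compounds at 11-point (0.78 nM to 46 µM) or 8-point (0.59 nM to 46 µM) dilutions. Viability read by CellTiter-Glo luminescence; concentration-response curves fitted.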
# [9] = qHTS of pediatric cancer cell lines to identify multiple opportunities for drug repurposing: Primary screen for BT-37 cells (AID 1347094); also: series mostly up to about 57 µM
# Method in brief: (§2)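 Quantitative HTS format: each compound titrated (MIPE 11 points from 0.78 nM, NPC 8 points from 0.59 nM) onto cells plated 5 hours earlier. After 48 h at 37 degrees C, CellTiter-Glo luminescence was recorded.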
# [10] = qHTS of pediatric cancer cell lines to identify multiple opportunities for drug repurposing: Primary screen for NB-EBc1 cells (AID 1347095); also: potency is read from the fitted curve at half-maximal effect
# Method in brief: as §2
# [11] = qHTS of pediatric cancer cell lines to identify multiple opportunities for drug repurposing: Primary screen for U-2 OS cells (AID 1347096); also: nearly all actives have a fitted effect of over 50% in size
# Method in brief: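 Cells (500-1,000/well) rested 5 h, then received compounds for 48 h; metabolically active cells were measured by CellTiter-Glo luminescence. Final concentrations spanned up to 46 µM (MIPE, 11-point) or 0.59 nM-46 µM (NPC, 8-point) in primary screens, 11-point in follow-ups.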
# [12] = qHTS of pediatric cancer cell lines to identify multiple opportunities for drug repurposing: Primary screen for SK-N-MC cells (AID 1347093); also: potency is read from the fitted curve at half-maximal effect
# Method in brief: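 Metabolically active cells were quantified by ATP-dependent luminescence (CellTiter-Glo, 15 min at room temperature) following 48 h treatment. Cells had been plated at 500-1,000 per well and settled for 5 h beforehand.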
# [13] = qHTS of pediatric cancer cell lines to identify multiple opportunities for drug repurposing: Primary screen for SJ-GBM2 cells (AID 1347091)
# Method in brief: as §1
smiles,measurement,setting,value
Nc1nc(Cl)nc2c1ncn2[C@@H]1O[C@H](CO)[C@@H](O)[C@@H]1F,Potency,[1],inactive
O=c1[nH]c(=O)n([C@H]2C[C@H](O)[C@@H](CO)O2)cc1F,Potency,[1],inactive
CC(C)(S)[C@@H](N)C(=O)O,Potency,[1],inactive
same,Potency,[2],inactive
same,Potency,[3],inactive
O=c1[nH]c2ccccc2n1C1CCNCC1,outcome,[4],inactive
same,Potency,[1],inactive
same,Potency,[2],inactive
same,Potency,[3],inactive
same,Potency,[5],inactive
same,Potency,[6],inactive
same,Potency,[7],inactive
same,Potency,[8],inactive
same,Potency,[9],inactive
same,Potency,[10],inactive
same,Potency,[11],inactive
O=c1oc2ccccc2c(O)c1Cc1c(O)c2ccccc2oc1=O,outcome,[4],inactive
same,Potency,[1],inactive
same,Potency,[2],inactive
same,Potency,[3],inactive
same,Potency,[5],inactive
same,Potency,[6],inactive
same,Potency,[7],inactive
same,Potency,[8],inactive
same,Potency,[12],15 µM (active)
same,Potency,[9],inactive
same,Potency,[10],15 µM (active)
same,Potency,[11],inactive
Cc1nc2ccc(CN(C)c3ccc(C(=O)N[C@@H](CCC(=O)O)C(=O)O)s3)cc2c(=O)[nH]1,Potency,[1],inactive
CC(C)(C)C1CCC(CC2=C(O)c3ccccc3C(=O)C2=O)CC1 (stereo not given),Potency,[1],inactive
same,Potency,[2],inactive
same,Potency,[3],inactive
O=C(O)c1ccccc1-c1ccc(C(F)(F)F)cc1,Potency,[1],inactive
same,Potency,[2],inactive
O=C1c2ccccc2C(=O)C1C(=O)C(c1ccccc1)c1ccccc1,outcome,[4],inactive
same,Potency,[1],inactive
same,Potency,[2],inactive
same,Potency,[3],inactive
same,Potency,[5],inactive
same,Potency,[7],26.6 µM (active)
same,Potency,[9],inactive
CCOc1ccc2nc3cc(N)ccc3c(N)c2c1,Potency,[1],inactive
CC(=O)NC[C@H]1CN(c2ccc(N3CCOCC3)c(F)c2)C(=O)O1,Potency,[1],inactive
same,Potency,[2],inactive
same,Potency,[3],inactive
CC(C(=O)O)c1ccc2c(c1)CC(=O)c1ccccc1S2 (stereo not given),Potency,[1],inactive
same,Potency,[2],inactive
CC(Cc1ccccc1)N(C)Cc1ccco1 (stereo not given),outcome,[4],inactive
same,Potency,[1],inactive
same,Potency,[2],inactive
same,Potency,[6],inactive
same,Potency,[7],inactive
same,Potency,[13],inactive
same,Potency,[8],inactive
same,Potency,[12],inactive
same,Potency,[9],inactive
same,Potency,[10],inactive
same,Potency,[11],inactive
CCN(CCO)CCn1c(Cc2ccccc2)nc2c1c(=O)n(C)c(=O)n2C,outcome,[4],inactive
same,Potency,[1],inactive
same,Potency,[2],inactive
same,Potency,[3],inactive
same,Potency,[5],inactive
same,Potency,[6],inactive
same,Potency,[7],inactive
same,Potency,[8],inactive
same,Potency,[12],inactive
same,Potency,[9],inactive
same,Potency,[10],inactive
same,Potency,[11],inactive
COCCCOc1ccnc(CS(=O)c2nc3ccccc3[nH]2)c1C (stereo not given),Potency,[1],inactive
same,Potency,[2],inactive
CNNCc1ccc(C(=O)NC(C)C)cc1,Potency,[1],inactive
same,Potency,[2],inactive
same,Potency,[3],inactive
same,Potency,[5],inactive
C[C@]12Cc3cn[nH]c3C[C@@H]1CC[C@@H]1[C@@H]2CC[C@@]2(C)[C@H]1CC[C@]2(C)O,outcome,[4],inactive
same,Potency,[1],inactive
same,Potency,[2],inactive
same,Potency,[3],inactive
same,Potency,[5],inactive
same,Potency,[6],inactive
same,Potency,[8],inactive
same,Potency,[9],inactive
C[C@]12CC[C@@H]3c4ccc(OC(=O)N(CCCl)CCCl)cc4CC[C@H]3[C@@H]1CC[C@@H]2O,outcome,[4],inactive
same,Potency,[1],inactive
same,Potency,[2],inactive
same,Potency,[3],inactive
same,Potency,[5],inactive
same,Potency,[6],inactive
same,Potency,[7],inactive
same,Potency,[8],inactive
same,Potency,[12],inactive
same,Potency,[9],inactive
same,Potency,[11],inactive
S=c1nc[nH]c2nc[nH]c12,Potency,[1],inactive
same,Potency,[2],6.11 µM (active)
C[C@]12CCC(=O)C=C1CC[C@@H]1[C@@H]2CC[C@@]2(C)[C@H]1CC[C@]2(C)O,outcome,[4],inactive
same,Potency,[1],inactive
same,Potency,[2],inactive
same,Potency,[3],inactive
same,Potency,[5],inactive
same,Potency,[6],inactive
same,Potency,[7],inactive
same,Potency,[8],inactive
same,Potency,[9],inactive
CCCN(CCC)C(=O)Cc1c(-c2ccc(Cl)cc2)nc2ccc(Cl)cn12,outcome,[4],inactive
same,Potency,[1],inactive
same,Potency,[2],inactive
same,Potency,[3],inactive
same,Potency,[5],inactive
same,Potency,[6],inactive
same,Potency,[7],inactive
same,Potency,[12],16.8 µM (active)
same,Potency,[9],inactive
NC(=O)c1cnccn1,Potency,[1],inactive
same,Potency,[2],inactive
same,Potency,[3],inactive
O=C(O)c1ccc(=O)[nH]c1,outcome,[4],inactive
same,Potency,[1],inactive
same,Potency,[2],inactive
same,Potency,[3],inactive
same,Potency,[5],inactive
same,Potency,[6],inactive
same,Potency,[7],inactive
same,Potency,[8],inactive
same,Potency,[12],inactive
same,Potency,[9],inactive
same,Potency,[10],inactive
same,Potency,[11],inactive
